Assay outcomes from PubChem.
In the library only some 2.3% were active in any assay of this set; here they are far more common.
p53ts 32C tox: p53ts cell cytotoxicity, permissive temperature; Potency, µM (series often up to 46.1 µM), inactives show at the highest dose activity change, negative = cytotoxicity, usual class: cytotoxic; hit rate 0.93% among 130,000; H1299-p53A138V at 32C, ATP luminescence viability, 24 h;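 further: 0% = DMSO and -100% = full killing by reference compound; nearly all actives have a fitted effect of over 55% in size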
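Viability by ATPlite luminescence after 24 h compound treatment (up to 46 uM) at the permissive 32C. Cells are H1299 carrying p53 A138V. Scale runs from DMSO basal to 100 uM tamoxifen as full kill; AC50 from Hill fits.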
Imprint erasure: genomic imprint erasure induction. hit rate 0.02% among 110,000. AID 1948. mouse ES Peg3-LacZ reporter, beta-gal luminescence, 40 h. Potency, µM (top dose mostly 60.7 µM), for the others: at the top dose activity change, positive = activation, most hits filed as activators
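Readout: BetaGlo luminescence (5 min, room temp) for LacZ from the normally silent maternal Peg3 allele in female Peg3LacZ-Neo ES cells. Cells 300/well, 40 h, 37C, 5% CO2. Data normalized per plate to negative controls.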
p53ts 39C tox: cytotoxicity in p53ts cells at nonpermissive temperature | H1299-p53A138V viability at 39C, ATP luminescence, 24 h | Potency, µM (top dose mostly 46.1 µM), without a hit: at the top dose activity change, negative = cell killing, usual class: cytotoxic | hit rate 1.5% among 130,000 | AID 902; further: on the % scale 0 is the no-effect control and ±100 the full control effect; nearly all actives have a fitted effect of over 55% in size
ERK AVP inh: blocks ERK signaling stimulated by vasopressin. HEK293-V1b, vasopressin-stimulated pERK AlphaScreen. Potency, µM (titrated, usually from 57.5 µM), without a hit: top-dose activity, negative = inhibition, actives largely listed as inhibitors. hit rate 0.99% among 72,000. AID 995; further: on the % scale 0 is the no-effect control and ±100 the full control effect; nearly all actives have a fitted effect of over 55% in size
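HEK293 cells stably expressing V1b receptor, seeded overnight in 1% FBS, were treated with compounds for 30 min at 37C, then stimulated 5 min with 25 nM vasopressin; phospho-ERK read by AlphaScreen SureFire after lysis.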
IkB signaling: inhibitors of IkB signaling in ABC-DLBCL cells. hit rate 0.04% among 110,000. AID 445. Potency, µM (titrated, usually from 57.1 µM), without a hit: at the highest dose IkBa stabilization activation. ABC-DLBCL IkBa-CBG/CBR dual luciferase ratio, 4 h; response scale: scaled: untreated 0%, proteasome inhibitor 100%; active means well fitted curve in the direction sought with a large enough effect in the signal ratio, not every such curve was filed as active; inconclusive means small, poorly fitted or top-dose-only effect, or a change in a side signal; the % refers to the signal ratio;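 further: the direction sought is a rising ratio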
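In this assay, an IκBα–CBG68 fusion accumulates when IKK-driven degradation is blocked; native CBR normalizes for cell number. OCI-Ly3 cells were treated 4 h with compound and doxycycline, then green and red light read after Chroma-Glo addition.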
* = called active by the depositor; ? = inconclusive; · = not tested or not shown; [ ] = remark or other dose. Unless noted, the call rests on the fitted dose curve; in most records, active means well fitted curve in the direction sought with a large enough effect; inconclusive means small, poorly fitted or top-dose-only effect, or another doubt; inactive means no such curve, though single readings can be large; an effect the other way counts as inactive or inconclusive. Potency means the concentration at half of the fitted maximal effect.

SMILES	p53ts 32C tox	Imprint erasure	p53ts 39C tox	ERK AVP inh	IkB signaling
COc1cc2ccccc2cc1C(=O)Nc1ccc2oc(-c3ccc(Cl)cc3)nc2c1	-14%	21%[10.9 µM]	7.9µM*	·	0%
Cc1ccc(-c2nc3ccccc3[nH]2)s1	13µM*	-91%	13µM*	-24%	?
Cc1ccc(CN2CCC(CNC(=O)c3cc4ccc5cccnc5c4[nH]3)CC2)cc1	?	11%[10.9 µM]	13µM*	·	?
C[C@H](CN(C)C)C(=O)c1ccccc1C(=O)O	1%[9.22 µM]	-9%[10.9 µM]	28%[9.22 µM]	2%[11.5 µM]	-1%[11.4 µM]
NCCCCCCCCCCNS(=O)(=O)c1cccc2c(Cl)cccc12	25µM*	-24%	16µM*	-1%	?
C#CCCCO/N=C1/C[C@@H](O)[C@@H](O)[C@@H]2[C@@H]3C(=O)N(c4cccc(Oc5ccccc5)c4)C(=O)[C@H]3CC[C@@H]12	-4%[9.22 µM]	·	2%[9.22 µM]	18%[11.5 µM]	·
COc1ccccc1/C=C/c1nc2ccccc2n1C(C)C	?	-18%[10.9 µM]	16µM*	·	-5%
Cc1nnc(Sc2nc(Sc3nnc(C)s3)nc(N3CCN(C)CC3)n2)s1	20µM*	-24%	4µM*	-24%	7.9µM*
Cc1ccc(C(=O)Nc2nc3ccc(S(C)(=O)=O)cc3s2)o1	11µM*	·	13µM*	·	·
CC[C@H]1CN(C)[C@H]2Cc3c([nH]c4ccccc34)C(=O)C[C@H]1[C@H]2C(=O)OC	-3%[9.22 µM]	-14%[10.9 µM]	-4%[9.22 µM]	-15%[11.5 µM]	-1%[11.4 µM]
CCc1ccc(NC(=O)N2CC(C)Oc3ccc(C)cc32)cc1 (stereo not drawn)	7%	-15%[10.9 µM]	?	·	?
OCCNc1ncnc2c1ncn2[C@@H]1O[C@@H](CO)[C@H](O)[C@@H]1O	5%[9.22 µM]	-6%[10.9 µM]	-4%[9.22 µM]	3%[11.5 µM]	2%[11.4 µM]
c1ccc(-c2cc3c(N4CCOCC4)ncnc3s2)cc1	-3%	-11%	-13%	20µM*	?
C=C(CC(=O)O)C(=O)O (tested in a mixture with another compound)	0%[9.22 µM]	11%[10.9 µM]	-5%[9.22 µM]	-1%[11.5 µM]	0%[11.4 µM]
Cc1ccc(OCC(=O)Nc2ccc3nn(-c4ccc(C)cc4)nc3c2)cc1	-4%	-13%[10.9 µM]	-3%	·	0%
CC(C)(C)Nc1ncnc2c1cnn2-c1ccccc1	7.9µM*	-24%	10µM*	·	?
CCOC(=O)C1CCCN(c2ncnc3c2oc2ccccc23)C1 (stereo not drawn)	2%	-20%	10%	25µM*	0%
CN1CCN(C2Cc3ccccc3Sc3ccc(S)cc32)CC1 (stereo not drawn)	·	-9%	·	·	·
O=C(Nc1nc(-c2ccccn2)cs1)c1ccc(S(=O)(=O)N2CCCCC2)cc1	11%	-18%	0%	25µM*	?
CCCCN1C(=O)/C(=C2\SC(N3CCCCC3)=NC2=O)c2ccccc21	13µM*	-28%	16µM*	25µM*	?
COc1ccc(N2C(=O)C(Cl)=C(N(CCO)Cc3ccccc3)C2=O)cc1	-2%	-7%	-2%	13µM*	2%
O=C(Nc1ccc(NC(=O)C2CC2)nc1)c1ccccn1	13µM*	-88%	6.3µM*	-22%	?
CCOc1ccc(NC(=O)CSc2oc(-c3cccs3)nc2S(=O)(=O)c2ccc(Cl)cc2)cc1	-23%	-27%[10.9 µM]	13µM*	·	?
N#C/C(=C\NC(=S)c1ccncc1)c1nc2ccccc2s1	0%[9.22 µM]	-8%[10.9 µM]	3%[9.22 µM]	8%[11.5 µM]	?
COc1ccc(/C=C/C(=O)Nc2ccc3nc4c(c(Nc5ccc(OC)c(OC)c5)c3c2)CCCC4)cc1	11µM*	-35%[10.9 µM]	10µM*	·	?
SMILES	p53ts 32C tox	Imprint erasure	p53ts 39C tox	ERK AVP inh	IkB signaling
CO[Si](CCCNCCC[Si](OC)(OC)OC)(OC)OC	2%[1.84 µM]	11%	-5%	-9%	0%
CN1CCN(c2ncc3nc(-c4cc(F)cc(F)c4)c(=O)n(CCC#N)c3n2)CC1	0%	-13%	-7%	-23%	-2%[11.4 µM]
CCc1ccc2oc(-c3cc(N)cc(C)c3O)nc2c1	?	27%	?	4%	?
O=C(O)CC12C[C@H]3C[C@@H](CC(O)(C3)C1)C2	8%[9.22 µM]	-6%[10.9 µM]	-7%[9.22 µM]	21%[11.5 µM]	-1%[11.4 µM]
COc1ccc(CCNC(=O)CCCn2c(=O)c3ccccc3n(CC(=O)Nc3cc(Cl)ccc3C)c2=O)cc1OC	?	-1%[10.9 µM]	13µM*	·	-2%
CCCN(C(=O)c1cc2c(s1)-c1ccccc1SC2)c1ccccc1F	-3%	-10%[10.9 µM]	25µM*	·	?
COc1ccc([C@@H](Nc2ccccn2)c2cc(C(C)(C)C)cc(C(C)(C)C)c2O)cc1	2%[9.22 µM]	13%[10.9 µM]	9%[9.22 µM]	13%[11.5 µM]	3%[11.4 µM]
O=C(C1CCN(S(=O)(=O)c2ccc3ccccc3c2)CC1)N1CCN(c2ncccn2)CC1	18%	-14%	-5%	25µM*	?
CCCCNC(=O)CCC(=O)NNc1nc2ccccc2c2nc(C)nn12	2%	-7%[10.9 µM]	-4%	·	-1%
CCOc1ccc(-n2nc3ccc(NC(=O)c4ccc(-c5cccc(Cl)c5)o4)cc3n2)cc1	?	-35%[10.9 µM]	7.9µM*	·	?
O=C(Nc1ccc2nc(-c3ccco3)[nH]c2c1)c1ccco1	7.9µM*	-41%	16µM*	?	3%
O=C1c2ccccc2NC(c2ccc3c(c2)OCCO3)N1c1ccc2c(c1)OCCO2 (stereo not drawn)	6.3µM*	-89%	5µM*	-23%	0%
COC(=O)c1cc2c([nH]c3ccccc32)c(C)n1	?	-7%	-14%	32µM*	-4%
COc1ccc(NC(=O)Cn2c(=O)n(CC(=O)NCCc3ccccc3)c(=O)c3ccccc32)cc1	20%	9%[10.9 µM]	14%	·	2%
Cc1nn(C)c(C)c1CNC(=O)c1cc2n(n1)C(C(F)(F)F)CC(c1cccs1)N2 (stereo not drawn)	8%	-2%	-11%	32µM*	?
O=c1cnc2cncnc2n1Cc1ccc(F)cc1	-10%	-17%	-25%	-8%	?
O=C(O)CCc1ccc(-c2ccccc2)[nH]1	-6%[9.22 µM]	-18%[10.9 µM]	13%[9.22 µM]	-7%[11.5 µM]	-6%[11.4 µM]
O=C(CCS(=O)(=O)c1nc(-c2ccc3c(c2)OCO3)cc(C(F)(F)F)n1)Nc1ccccc1F	?	1%[10.9 µM]	?	·	?
Cc1ccc(SCCNC(=O)CN2C(=O)c3ccccc3S2(=O)=O)cc1	-3%	-6%	-7%	7.9µM*	4%
Cn1c(=O)n(C)c2cc(NS(=O)(=O)c3ccc4c(c3)CCCC4)ccc21	-1%	-16%	-9%	-7%	7.9µM*
CN(Cc1ccccc1)c1nc2c(c(=O)n(C)c(=O)n2C)n1CCCc1ccccc1	-27%	-14%	-24%	20µM*	?
O=C(Nc1ccccc1)c1ccccc1O	?	-48%	-22%	-25%	?
Cc1ccc(NC(=O)N(Cc2cn(C)c3ccccc23)C2CCCCC2)cc1C	?	-14%[10.9 µM]	13µM*	·	?
COc1ccc2[nH]cc(CCNC(=O)Nc3cc(C)cc(C)c3)c2c1	1%	?	13µM*	·	1%
O=C1C2=CC[C@@H]3C(=O)N(c4ccc(F)cc4F)C(=O)[C@H]3[C@H]2[C@H](O)[C@H]2O[C@H]12	10%[9.22 µM]	·	1%[9.22 µM]	7%[11.5 µM]	·
